One sequence from paper PMC7862700, “An all-to-all approach to the identification of sequence-specific readers for epigenetic DNA modifications on cytosine” can be followed below.

Experiment in all cases: DAPPL (digital affinity profiling via proximity ligation, sequencing); 10 mM Tris-HCl pH 7.5, 50 mM NaCl, 1 mM DTT, 4% glycerol, room temperature, 30 min; GST-TFs on glutathione beads, 16-mer random dsDNA library, 0.1% formaldehyde crosslink after washing; high values mean tight binding
In assay [1] the target is T1, FEV (Homo sapiens, UniProt Q99581 1-238).
T1 sequence: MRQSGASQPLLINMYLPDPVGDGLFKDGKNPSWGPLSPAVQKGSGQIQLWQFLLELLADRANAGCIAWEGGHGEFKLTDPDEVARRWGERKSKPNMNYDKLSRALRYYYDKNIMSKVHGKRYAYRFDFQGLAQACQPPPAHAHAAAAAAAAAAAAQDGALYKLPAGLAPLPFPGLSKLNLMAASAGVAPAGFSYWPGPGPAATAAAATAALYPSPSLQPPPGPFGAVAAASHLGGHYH
Particulars: protein: recombinant; tags: N-terminal GST; dsDNA, one strand shown. A digest of the protocol:
(§1)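 Binding signal is each hexamer's read frequency for a factor divided by its frequency in the tag-only sample. The factors were GST-fused human transcription factors from yeast, captured on glutathione beads, DNA-barcoded and pooled with that sample. Pools were incubated with 200 nmole of a random double-stranded 16-mer DNA library in Tris/NaCl/DTT/glycerol buffer at room temperature for 30 min, then washed, crosslinked with 0.1% formaldehyde, proximity-ligated with BsaI/T4 ligase (1 h, 37 °C), PCR-amplified and sequenced on an Illumina NextSeq500.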

For assay [2], the target named is ETV5 (Homo sapiens, UniProt P41161 1-510). Particulars: protein: recombinant; tags: N-terminal GST; dsDNA, one strand shown. Summed up:
as §1

The target in assay [3] is HSF1 (Homo sapiens, UniProt Q00613 1-529). The settings on record: protein: recombinant; tags: N-terminal GST; chain copies: 3; dsDNA, one strand shown. Summed up:
as §1

The target in assay [4] is T2, SPIC (Homo sapiens, UniProt Q8N5J4 1-248).
T2 sequence: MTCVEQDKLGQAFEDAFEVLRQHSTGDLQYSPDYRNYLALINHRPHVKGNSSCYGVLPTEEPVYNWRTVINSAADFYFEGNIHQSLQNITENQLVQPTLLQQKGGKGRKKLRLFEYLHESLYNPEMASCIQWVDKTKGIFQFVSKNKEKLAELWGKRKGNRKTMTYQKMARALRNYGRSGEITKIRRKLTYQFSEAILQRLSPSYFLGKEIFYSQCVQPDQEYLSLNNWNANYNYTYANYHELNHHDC
The settings on record: protein: recombinant; tags: N-terminal GST; dsDNA, one strand shown. A digest of the protocol: as §1

The target of assay [5] is ELF4 (Homo sapiens, UniProt Q99607 1-663). Particulars: protein: recombinant; tags: N-terminal GST; dsDNA, one strand shown. A digest of the protocol: as §1
Assay [6] addresses T3, ELK4 (Homo sapiens, UniProt P28324-2 1-405).
T3 sequence: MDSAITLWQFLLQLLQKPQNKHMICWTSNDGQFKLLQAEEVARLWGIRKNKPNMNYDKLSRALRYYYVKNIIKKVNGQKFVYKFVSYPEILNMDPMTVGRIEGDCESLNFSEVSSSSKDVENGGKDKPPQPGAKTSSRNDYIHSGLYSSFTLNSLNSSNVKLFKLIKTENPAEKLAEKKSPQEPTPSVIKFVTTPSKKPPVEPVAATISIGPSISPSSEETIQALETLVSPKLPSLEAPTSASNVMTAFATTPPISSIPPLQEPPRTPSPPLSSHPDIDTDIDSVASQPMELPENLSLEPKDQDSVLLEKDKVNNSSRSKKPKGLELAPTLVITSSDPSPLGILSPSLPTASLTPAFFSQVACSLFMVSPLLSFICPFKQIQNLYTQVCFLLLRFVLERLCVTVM
Particulars: protein: recombinant; tags: N-terminal GST; dsDNA, one strand shown. Summed up:
as §1

The target of assay [7] is T4, ETV2 (Homo sapiens, UniProt O00321 1-342).
T4 sequence: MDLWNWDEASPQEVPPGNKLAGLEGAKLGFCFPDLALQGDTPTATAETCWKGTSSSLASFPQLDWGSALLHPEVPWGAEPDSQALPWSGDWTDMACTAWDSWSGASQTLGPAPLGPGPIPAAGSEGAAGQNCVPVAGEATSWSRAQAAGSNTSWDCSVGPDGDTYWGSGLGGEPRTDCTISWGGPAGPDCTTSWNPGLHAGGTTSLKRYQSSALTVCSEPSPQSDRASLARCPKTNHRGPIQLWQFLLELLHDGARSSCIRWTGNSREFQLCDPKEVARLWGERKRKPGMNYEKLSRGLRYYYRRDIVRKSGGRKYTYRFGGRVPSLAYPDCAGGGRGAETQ
Particulars: protein: recombinant; tags: N-terminal GST; dsDNA, one strand shown. Summed up: as §1

The target in assay [8] is T5, ELF3 (Homo sapiens, UniProt P78545 1-371).
T5 sequence: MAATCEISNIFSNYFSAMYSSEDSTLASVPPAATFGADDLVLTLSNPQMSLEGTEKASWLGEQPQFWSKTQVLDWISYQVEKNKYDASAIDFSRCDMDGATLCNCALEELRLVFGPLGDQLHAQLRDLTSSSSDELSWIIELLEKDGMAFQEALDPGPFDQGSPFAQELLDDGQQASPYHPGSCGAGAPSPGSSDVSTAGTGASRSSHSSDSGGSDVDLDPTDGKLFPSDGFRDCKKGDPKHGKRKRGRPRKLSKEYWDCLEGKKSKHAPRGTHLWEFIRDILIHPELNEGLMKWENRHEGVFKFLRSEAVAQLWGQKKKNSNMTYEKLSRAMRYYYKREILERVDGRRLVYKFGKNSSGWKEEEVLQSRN
Particulars: protein: recombinant; tags: N-terminal GST; dsDNA, one strand shown. Summed up:
as §1

Assay [9] deals with CRX (Homo sapiens, UniProt O43186 1-299). Particulars: protein: recombinant; tags: N-terminal GST; dsDNA, one strand shown. A digest of the protocol:
as §1

Assay [10] deals with ETV1 (Homo sapiens, UniProt P50549 1-477). Particulars: protein: recombinant; tags: N-terminal GST; dsDNA, one strand shown. A digest of the protocol: as §1
In assay [11] the target is T6, ERF (Homo sapiens, UniProt P50548 1-548).
T6 sequence: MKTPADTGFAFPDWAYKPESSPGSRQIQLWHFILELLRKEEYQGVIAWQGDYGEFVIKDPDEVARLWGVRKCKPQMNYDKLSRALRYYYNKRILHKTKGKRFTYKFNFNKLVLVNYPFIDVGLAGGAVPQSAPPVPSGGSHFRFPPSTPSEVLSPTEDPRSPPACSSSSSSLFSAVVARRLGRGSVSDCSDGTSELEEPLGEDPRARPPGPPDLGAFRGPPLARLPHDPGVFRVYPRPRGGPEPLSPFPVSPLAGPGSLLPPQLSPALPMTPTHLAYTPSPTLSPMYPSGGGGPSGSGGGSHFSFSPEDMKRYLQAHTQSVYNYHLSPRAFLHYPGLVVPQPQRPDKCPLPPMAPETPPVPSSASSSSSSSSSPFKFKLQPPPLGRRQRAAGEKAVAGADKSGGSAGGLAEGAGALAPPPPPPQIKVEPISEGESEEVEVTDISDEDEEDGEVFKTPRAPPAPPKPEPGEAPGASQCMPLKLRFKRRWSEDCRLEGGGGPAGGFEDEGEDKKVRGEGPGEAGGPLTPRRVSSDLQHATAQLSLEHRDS
The settings on record: protein: recombinant; tags: N-terminal GST; dsDNA, one strand shown. A digest of the protocol: as §1

Assay [12] addresses T7, ETV3L (Homo sapiens, UniProt Q6ZN32 1-361).
T7 sequence: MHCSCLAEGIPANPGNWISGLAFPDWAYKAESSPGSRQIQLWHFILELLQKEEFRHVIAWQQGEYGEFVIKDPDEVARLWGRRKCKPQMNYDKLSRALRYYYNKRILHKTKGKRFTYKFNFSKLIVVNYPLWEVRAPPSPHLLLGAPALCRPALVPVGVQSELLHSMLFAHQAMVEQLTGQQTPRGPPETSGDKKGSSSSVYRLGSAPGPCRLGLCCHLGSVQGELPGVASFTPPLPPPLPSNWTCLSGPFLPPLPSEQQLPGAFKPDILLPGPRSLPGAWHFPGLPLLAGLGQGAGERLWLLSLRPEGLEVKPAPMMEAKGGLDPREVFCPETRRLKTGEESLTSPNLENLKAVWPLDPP
Particulars: protein: recombinant; tags: N-terminal GST; dsDNA, one strand shown. Summed up: as §1

Assay [13] deals with T8, ETS2 (Homo sapiens, UniProt P15036 1-469).
T8 sequence: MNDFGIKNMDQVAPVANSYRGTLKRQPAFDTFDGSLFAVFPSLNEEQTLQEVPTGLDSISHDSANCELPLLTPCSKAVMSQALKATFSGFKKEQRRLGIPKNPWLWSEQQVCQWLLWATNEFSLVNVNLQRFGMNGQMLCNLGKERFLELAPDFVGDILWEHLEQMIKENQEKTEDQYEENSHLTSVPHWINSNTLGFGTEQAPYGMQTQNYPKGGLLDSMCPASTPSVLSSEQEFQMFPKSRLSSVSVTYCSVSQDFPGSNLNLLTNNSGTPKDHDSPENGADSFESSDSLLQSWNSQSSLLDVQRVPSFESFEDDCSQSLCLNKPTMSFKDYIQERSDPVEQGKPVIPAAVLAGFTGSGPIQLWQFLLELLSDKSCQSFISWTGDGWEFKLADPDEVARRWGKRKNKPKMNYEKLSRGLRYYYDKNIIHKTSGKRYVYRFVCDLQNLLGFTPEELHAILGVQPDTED
The settings on record: protein: recombinant; tags: N-terminal GST; dsDNA, one strand shown. A digest of the protocol:
as §1

The target of assay [14] is T9, SPDEF (Homo sapiens, UniProt O95238 1-335).
T9 sequence: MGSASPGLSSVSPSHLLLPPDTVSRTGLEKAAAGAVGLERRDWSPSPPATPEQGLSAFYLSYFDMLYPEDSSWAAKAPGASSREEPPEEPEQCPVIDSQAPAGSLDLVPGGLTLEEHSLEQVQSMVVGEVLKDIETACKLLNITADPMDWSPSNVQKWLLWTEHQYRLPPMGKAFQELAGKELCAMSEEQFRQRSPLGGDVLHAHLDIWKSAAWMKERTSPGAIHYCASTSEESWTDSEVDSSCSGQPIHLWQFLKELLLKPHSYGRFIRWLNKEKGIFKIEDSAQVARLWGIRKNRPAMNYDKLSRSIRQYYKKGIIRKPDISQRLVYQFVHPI
The settings on record: protein: recombinant; tags: N-terminal GST; dsDNA, one strand shown. Summed up: as §1

In assay [15] the target is T10, ETV7 (Homo sapiens, UniProt Q9Y603 1-341).
T10 sequence: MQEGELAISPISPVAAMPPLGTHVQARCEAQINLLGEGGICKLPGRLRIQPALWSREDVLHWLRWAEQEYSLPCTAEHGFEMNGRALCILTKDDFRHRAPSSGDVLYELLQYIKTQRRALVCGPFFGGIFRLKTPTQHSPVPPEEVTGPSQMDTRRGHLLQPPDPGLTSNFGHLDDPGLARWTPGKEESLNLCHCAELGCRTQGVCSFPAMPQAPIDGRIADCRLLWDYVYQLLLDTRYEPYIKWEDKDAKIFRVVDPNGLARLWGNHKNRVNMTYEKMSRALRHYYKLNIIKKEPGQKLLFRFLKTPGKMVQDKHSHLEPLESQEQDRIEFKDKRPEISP
Particulars: protein: recombinant; tags: N-terminal GST; dsDNA, one strand shown. Summed up:
as §1

The target of assay [16] is T11, ELF5 (Homo sapiens, UniProt Q9UKW6-2 1-255).
T11 sequence: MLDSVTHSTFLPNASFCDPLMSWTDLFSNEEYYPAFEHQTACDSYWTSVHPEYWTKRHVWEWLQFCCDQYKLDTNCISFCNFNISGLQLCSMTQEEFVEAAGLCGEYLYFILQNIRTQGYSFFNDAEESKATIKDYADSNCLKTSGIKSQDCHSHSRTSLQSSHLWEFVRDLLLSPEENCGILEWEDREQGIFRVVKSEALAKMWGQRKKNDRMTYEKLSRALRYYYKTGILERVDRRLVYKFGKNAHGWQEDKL
Particulars: protein: recombinant; tags: N-terminal GST; dsDNA, one strand shown. Summed up:
as §1

The target in assay [17] is T12, ETV3 (Homo sapiens, UniProt P41162-2 1-143).
T12 sequence: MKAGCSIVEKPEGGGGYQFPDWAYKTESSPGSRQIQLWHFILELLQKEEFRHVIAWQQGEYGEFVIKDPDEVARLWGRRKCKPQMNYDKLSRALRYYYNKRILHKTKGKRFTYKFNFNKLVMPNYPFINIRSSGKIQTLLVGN
The settings on record: protein: recombinant; tags: N-terminal GST; dsDNA, one strand shown. Summed up: as §1

In assay [18] the target is ETV6 (Homo sapiens, UniProt P41212 1-452). Particulars: protein: recombinant; tags: N-terminal GST; dsDNA, one strand shown. A digest of the protocol:
as §1

Chain of HSF1 (Q00613 whole entry): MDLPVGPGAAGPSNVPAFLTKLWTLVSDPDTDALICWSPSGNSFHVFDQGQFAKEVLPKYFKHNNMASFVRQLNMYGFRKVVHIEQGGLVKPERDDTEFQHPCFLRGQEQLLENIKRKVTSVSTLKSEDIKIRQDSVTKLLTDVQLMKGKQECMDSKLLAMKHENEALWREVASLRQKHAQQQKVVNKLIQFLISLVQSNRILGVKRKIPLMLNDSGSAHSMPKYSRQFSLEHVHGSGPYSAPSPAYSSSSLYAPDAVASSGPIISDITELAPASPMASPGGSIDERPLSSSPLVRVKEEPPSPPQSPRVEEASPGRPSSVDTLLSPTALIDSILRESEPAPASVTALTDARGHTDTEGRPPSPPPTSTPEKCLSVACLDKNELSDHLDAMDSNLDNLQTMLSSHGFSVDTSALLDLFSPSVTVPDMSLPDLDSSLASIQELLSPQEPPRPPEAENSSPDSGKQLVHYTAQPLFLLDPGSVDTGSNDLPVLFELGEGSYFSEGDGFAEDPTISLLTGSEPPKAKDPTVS
Chain of ELF4 (Q99607 whole entry): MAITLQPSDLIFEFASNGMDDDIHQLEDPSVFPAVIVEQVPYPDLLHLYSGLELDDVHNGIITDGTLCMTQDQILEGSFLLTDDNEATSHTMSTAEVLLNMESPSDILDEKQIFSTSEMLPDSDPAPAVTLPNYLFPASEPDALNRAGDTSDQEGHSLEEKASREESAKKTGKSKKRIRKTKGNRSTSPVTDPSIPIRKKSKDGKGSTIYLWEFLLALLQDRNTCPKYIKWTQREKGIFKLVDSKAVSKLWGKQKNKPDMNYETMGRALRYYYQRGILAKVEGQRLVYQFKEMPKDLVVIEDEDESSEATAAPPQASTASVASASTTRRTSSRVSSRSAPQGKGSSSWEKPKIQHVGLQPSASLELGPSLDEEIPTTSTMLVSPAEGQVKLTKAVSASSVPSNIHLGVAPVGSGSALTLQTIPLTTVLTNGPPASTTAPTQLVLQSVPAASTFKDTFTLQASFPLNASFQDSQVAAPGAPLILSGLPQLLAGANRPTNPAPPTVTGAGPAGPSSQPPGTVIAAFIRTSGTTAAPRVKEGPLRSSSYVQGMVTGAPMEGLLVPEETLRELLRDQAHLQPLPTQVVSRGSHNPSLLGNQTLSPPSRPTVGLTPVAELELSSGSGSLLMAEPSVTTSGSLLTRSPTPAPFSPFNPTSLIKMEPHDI
Chain of ETV6 (P41212 whole entry): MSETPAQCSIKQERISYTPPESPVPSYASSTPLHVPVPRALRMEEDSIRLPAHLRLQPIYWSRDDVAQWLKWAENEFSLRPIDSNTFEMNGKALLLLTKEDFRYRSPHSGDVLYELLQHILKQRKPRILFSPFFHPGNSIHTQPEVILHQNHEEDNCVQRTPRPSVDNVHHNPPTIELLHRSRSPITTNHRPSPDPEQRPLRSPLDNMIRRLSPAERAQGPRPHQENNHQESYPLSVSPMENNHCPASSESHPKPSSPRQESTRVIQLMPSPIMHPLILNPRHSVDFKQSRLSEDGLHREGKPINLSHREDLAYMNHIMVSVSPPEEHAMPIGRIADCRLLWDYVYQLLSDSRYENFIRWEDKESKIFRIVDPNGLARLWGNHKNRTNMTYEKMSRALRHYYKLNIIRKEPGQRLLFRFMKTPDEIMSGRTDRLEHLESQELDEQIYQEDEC
Chain of ETV5 (P41161 whole entry): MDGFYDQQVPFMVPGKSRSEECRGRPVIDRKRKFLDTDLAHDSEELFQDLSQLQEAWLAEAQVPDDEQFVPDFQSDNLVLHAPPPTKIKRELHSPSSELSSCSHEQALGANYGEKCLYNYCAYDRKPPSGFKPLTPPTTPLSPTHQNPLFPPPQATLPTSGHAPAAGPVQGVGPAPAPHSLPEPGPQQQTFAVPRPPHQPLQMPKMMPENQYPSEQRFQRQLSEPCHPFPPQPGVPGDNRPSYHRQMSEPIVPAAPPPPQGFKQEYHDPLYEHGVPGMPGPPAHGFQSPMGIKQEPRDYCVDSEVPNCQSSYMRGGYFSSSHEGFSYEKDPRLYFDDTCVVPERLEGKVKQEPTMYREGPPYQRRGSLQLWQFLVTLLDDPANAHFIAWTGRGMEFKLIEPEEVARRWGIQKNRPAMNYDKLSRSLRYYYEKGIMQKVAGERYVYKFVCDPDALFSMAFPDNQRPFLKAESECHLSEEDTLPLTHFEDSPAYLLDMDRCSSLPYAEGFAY
Chain of CRX (O43186 whole entry): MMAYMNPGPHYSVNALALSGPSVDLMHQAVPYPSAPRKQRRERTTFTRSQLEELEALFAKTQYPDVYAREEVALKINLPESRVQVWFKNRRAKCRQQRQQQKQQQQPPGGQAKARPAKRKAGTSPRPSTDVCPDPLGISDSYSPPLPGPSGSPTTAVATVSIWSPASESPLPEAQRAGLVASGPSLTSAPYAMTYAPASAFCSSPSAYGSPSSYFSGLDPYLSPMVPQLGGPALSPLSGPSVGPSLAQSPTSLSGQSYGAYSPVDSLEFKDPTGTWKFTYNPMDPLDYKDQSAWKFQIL
Chain of ETV1 (P50549 whole entry): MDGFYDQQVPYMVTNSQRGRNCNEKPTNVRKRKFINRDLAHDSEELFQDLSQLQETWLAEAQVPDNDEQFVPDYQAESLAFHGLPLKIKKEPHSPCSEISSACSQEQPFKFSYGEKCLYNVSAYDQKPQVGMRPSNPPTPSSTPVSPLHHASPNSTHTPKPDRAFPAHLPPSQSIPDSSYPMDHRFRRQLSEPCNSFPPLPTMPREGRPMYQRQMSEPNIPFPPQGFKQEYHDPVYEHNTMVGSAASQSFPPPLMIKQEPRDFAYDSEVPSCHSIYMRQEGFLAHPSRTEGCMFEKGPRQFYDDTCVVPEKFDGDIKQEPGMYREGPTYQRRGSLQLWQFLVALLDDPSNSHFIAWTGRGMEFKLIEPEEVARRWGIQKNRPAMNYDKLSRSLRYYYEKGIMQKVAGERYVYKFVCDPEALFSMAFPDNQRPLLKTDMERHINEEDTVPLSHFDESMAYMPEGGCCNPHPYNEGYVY

On to TACGAT, for which the binding signal was 1.13 fold enrichment (6-mer frequency, TF over GST control) in assay [1]; 1.12 fold enrichment (6-mer frequency, TF over GST control) in assay [2]; 1.13 fold enrichment (6-mer frequency, TF over GST control) in assay [3]; 1.05 fold enrichment (6-mer frequency, TF over GST control) in assay [4]; 1.11 fold enrichment (6-mer frequency, TF over GST control) in assay [5]; 1.14 fold enrichment (6-mer frequency, TF over GST control) in [6]. Further, the binding signal in assay [7] is 1.12 fold enrichment (6-mer frequency, TF over GST control); in assay [8], 1.11 fold enrichment (6-mer frequency, TF over GST control); in [9] it was 1.37 fold enrichment (6-mer frequency, TF over GST control); in assay [10] it was 1.07 fold enrichment (6-mer frequency, TF over GST control); in assay [11] it was 1.07 fold enrichment (6-mer frequency, TF over GST control); in [12], 1.13 fold enrichment (6-mer frequency, TF over GST control). Also, the binding signal in assay [13] is 1.15 fold enrichment (6-mer frequency, TF over GST control); in assay [14] it was 1.11 fold enrichment (6-mer frequency, TF over GST control); in assay [15] it was 1.07 fold enrichment (6-mer frequency, TF over GST control); in assay [16], 1.03 fold enrichment (6-mer frequency, TF over GST control); in [17], 1 fold enrichment (6-mer frequency, TF over GST control); in [18], 1.03 fold enrichment (6-mer frequency, TF over GST control).
